An excerpt weighted towards active compounds, which were near 9.2% of everything screened.
ELG1 genotoxic: genotoxicity induction in ELG1-luciferase HEK293T cells | HEK293T ELG1-luciferase reporter, luminescence, 16 h | Potency, µM (top dose mostly 46 µM), hits mostly activators | 1.3% of 330,000 active; note: nearly all actives have a fitted effect of over 60% in size
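Step 1: seed 2,000 HEK293T ELG1-luciferase cells per well. Step 2: add compound or DMSO, incubate 16 hr at 37 °C. Step 3: ONE-Glo, 30 min at room temperature, read luminescence.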
SMN2 splice up: increases expression of the SMN2 splice variant | AID 1458 | 2.8% of 210,000 active | HEK293 SMN2-luciferase splicing reporter, luminescence, 30-36 h | Potency, µM (series often up to 46.1 µM), actives largely listed as activators; note: nearly all actives have a fitted effect of over 55% in size
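HEK293 cells carry an SMN2 […]–luciferase reporter in which exon 7 inclusion puts luciferase in frame. Cells were plated 10-12 h before compound addition, then incubated 30-36 h at 37C. ONE-Glo luminescence was read; sodium butyrate at 4.5 mM final served as control.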
NPC1 promoter act: NPC1 promoter activation; Huh7 NPC1 promoter luciferase reporter, 24 h; Potency, µM (doses to about 9.22 µM), most hits filed as activators; 2.4% of 320,000 active; note: nearly all actives have a fitted effect of over 60% in size
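Readout is luciferase luminescence, reflecting NPC1 promoter activation in stably transfected Huh7 cells after 24 h compound exposure at 37 °C in reduced-serum medium with 10% FBS.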
FLuc counter: firefly luciferase modulation, counter-screen for miR-21 project; purified FLuc, Km substrates, luminescence inhibition; Potency, µM (top dose mostly 57.5 µM), most hits filed as inhibitors; AID 588342; 6.9% of 360,000 active; note: nearly all actives have a fitted effect of over 55% in size
Target sequence (P08659 whole entry, looked up): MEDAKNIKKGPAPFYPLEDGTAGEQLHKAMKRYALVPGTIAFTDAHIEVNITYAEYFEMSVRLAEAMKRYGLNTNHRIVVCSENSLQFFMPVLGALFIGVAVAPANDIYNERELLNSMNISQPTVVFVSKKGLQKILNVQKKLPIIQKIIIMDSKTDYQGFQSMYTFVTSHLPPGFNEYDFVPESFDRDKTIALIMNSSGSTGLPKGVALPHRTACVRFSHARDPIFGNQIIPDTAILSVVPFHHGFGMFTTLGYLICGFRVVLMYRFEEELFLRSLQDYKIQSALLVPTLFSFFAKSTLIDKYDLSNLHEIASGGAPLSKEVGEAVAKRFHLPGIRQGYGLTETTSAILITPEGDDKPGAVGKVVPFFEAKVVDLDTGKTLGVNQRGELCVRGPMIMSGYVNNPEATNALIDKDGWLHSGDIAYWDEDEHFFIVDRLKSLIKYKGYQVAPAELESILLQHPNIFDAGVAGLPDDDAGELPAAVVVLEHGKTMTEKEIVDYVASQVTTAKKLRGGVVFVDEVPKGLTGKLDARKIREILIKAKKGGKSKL
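Purified P. pyralis luciferase (10nM final) with 10uM D-luciferin and 10uM ATP (Km levels) in 50mM Tris acetate pH 7.5, 10mM Mg acetate, 0.01% Tween-20, 0.05% BSA; qHTS 6-point titration, ~60 µM downward; luminescence read.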
ELG1 repair inh: blocks ELG1-dependent DNA repair in HEK293T cells; HEK293T ELG1-luciferase reporter, luminescence, 16 h; DNA damage induced by 5-fluorouridine; Potency, µM (doses to about 46.1 µM), most hits filed as inhibitors; 2.3% of 330,000 active; AID 504467; note: nearly all actives have a fitted effect of over 55% in size
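In this reporter screen, reduction of luminescence relative to DMSO vehicle indicated activity. Compounds and 5-fluorouridine were added together to 2,000 cells per well, incubated for 16 hr at 37 °C, then developed with ONE-Glo.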
Rab9 promoter act: activators of Rab9 promoter; Huh7 Rab9 promoter-luciferase reporter, luminescence, 24 h; Potency, µM (top dose mostly 9.22 µM), usual class: activators; 2.8% of 320,000 active; AID 485297; note: nearly all actives have a fitted effect of over 60% in size
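Promoter activation is measured as luciferase luminescence in Huh7 cells stably transfected with a Rab9 promoter–luciferase construct, following 24 h compound exposure at 37 °C and 10 min reagent incubation at ambient temperature.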
A number is an active result; - = inactive; ? = inconclusive; . = not tested or not shown; [ ] = another dose, or the depositor's remark. Calls come from the whole dose curve; as a rule, active = well fitted curve in the direction sought with a large enough effect; inconclusive = small, poorly fitted or top-dose-only effect, or another doubt; inactive = no such curve, though single readings can be large; an effect the other way counts as inactive or inconclusive.

SMILES | ELG1 genotoxic | SMN2 splice up | NPC1 promoter act | FLuc counter | ELG1 repair inh | Rab9 promoter act
COc1ccc(OCc2cc(C(=O)NCC(C)(C)N3CCOCC3)no2)c(Cl)c1 | - | . | - | ? | - | -
CCc1ccc(-c2cc(C(=O)NN3CCOCC3)c3ccccc3n2)s1 | - | - | - | 7.6µM | ? | -
CC(/C=C/c1ccccc1)=N\Nc1ccccc1[N+](=O)[O-] | - | - | 4µM | 7.6µM | ? | ?
CCC(=O)N(CC)c1nc(-c2ccc(OC)cc2)cs1 | - | - | 4.5µM | 15µM | ? | ?
NC(=O)C1CCCN(C(=O)CCc2nnc(C3(c4ccc(Cl)cc4)CCC3)o2)C1 (centres undefined) | - | . | - | - | - | -
N#CCC(=O)Nc1nc(-c2ccc3c(c2)OCCO3)cs1 | ? | 13µM | ? | 7.6µM | ? | 3.5µM
O=[N+]([O-])/C=C/c1cc2ccccc2[nH]1 | - | . | - | - | - | -
Cc1ccc(C(=O)Nc2nnc(C3CCCCC3)s2)o1 | 3.7µM | 11µM | 1.8µM | 9.5µM | ? | 4µM
CCOC(=O)c1ccc(NC(=O)c2cc(S(=O)(=O)N3CCOCC3)ccc2O)cc1 | - | - | - | 15.1µM | - | -
COC(=O)c1sccc1NC(=O)Nc1ccccc1F | - | . | - | 13µM | - | -
COc1ccccc1Nc1ncnc2c1cnn2-c1cccc(C)c1 | - | - | - | 13µM | ? | -
CCOCCCNc1ccc(-c2ccccc2)nn1 | 13µM | 14µM | ? | ? | ? | 2.2µM
C=CC[C@@H](CC(=O)N[C@@H](CO)Cc1ccccc1)C(=O)N[C@@H](COC(=O)[C@@H](CC=C)Cc1ccc(F)cc1)Cc1c[nH]c2ccccc12 | - | . | . | . | - | .
O=C(Nc1nc(-c2cc(F)ccc2F)cs1)C1=NN(c2ccccc2)C(=O)CC1 | - | - | - | ? | ? | -
O=C(/C=C/c1cccs1)Nc1cccnc1 | ? | 18µM | ? | 5.4µM | ? | 2.8µM
CCC(=O)N1CCn2c1nc1ccccc12 | - | - | - | - | - | -
CC(C)CC(=O)n1nc(-c2ccco2)nc1NCc1ccc(Cl)cc1 | . | - | . | - | . | .
COc1ccc(-c2cc(C(=O)NCCc3ccccc3)c3c(-c4ccccc4)[nH]nc3n2)cc1 | . | . | . | - | . | .
Nc1c(-c2ccccc2)c(CN2CCOCC2)nn1-c1ccccc1 | - | - | - | - | - | -
Clc1ccc(CSc2nnc(-c3ccc4c(c3)OCO4)o2)cc1 | - | - | - | ? | - | -
CCCCOc1ccc(CNC(=O)C2COc3ccc(OC)cc3C2)cc1 (centres undefined) | . | . | . | - | . | .
CCCCNS(=O)(=O)CCNCc1ccco1 | - | . | . | . | - | .
O=C(Nc1cccc(Cl)c1)Nc1cccc(C(=O)O)c1 | - | . | 0.316µM | 0.477µM | ? | 0.355µM
COC(=O)c1ccc(Oc2nc3c(c(=O)n(C)c(=O)n3C)n2CCC(C)C)cc1 | - | - | - | - | - | -
O=C(c1ccc(Br)cc1)N(c1ccccn1)C1CCCCC1 | - | . | - | - | - | -
SMILES | ELG1 genotoxic | SMN2 splice up | NPC1 promoter act | FLuc counter | ELG1 repair inh | Rab9 promoter act
COC(=O)/C(=C1\OC(=O)C(c2ccccc2)C1=O)c1ccccc1 (centres undefined) | . | 13µM | . | . | . | .
COC(=O)COc1ccc2c(c1)O/C(=C\c1ccco1)C2=O | - | . | - | 3.38µM | - | -
C/C=C/c1ccc(OCC(=O)O)c(OC)c1 | - | . | - | - | - | -
C[C@]12CCC(=O)C=C1CCC1C3CC[C@](O)(C(=O)CO)[C@@]3(C)CC3OC312 (some centres undefined) | . | - | . | . | . | .
N#CC1=C2SCN(c3ccccc3)CN2C(=O)CC1c1c(Cl)cccc1Cl (centres undefined) | - | - | - | 11µM | ? | -
Cc1ccc(NC(=O)Cn2nnc(C(=O)Nc3ccc(C)c(C)c3)c2N)cc1 | - | - | - | ? | - | -
Cc1occc1C(=O)Nc1cc(C(C)(C)C)on1 | 5.2µM | 14µM | 2.8µM | 6µM | ? | 1.6µM
COc1ccc(C2C(C(=O)Nc3cccnc3)=C(C)Nc3nc(-c4ccc(OC)c(OC)c4)nn32)cc1 (centres undefined) | . | ? | . | - | . | .
O=C(/C=C/c1ccccc1)NC1CCSC1=O (centres undefined) | - | 15.8µM | - | ? | ? | -
O=C(NC(=S)Nc1ccc2c(c1)OCCO2)c1ccc(F)cc1Cl | ? | 12.6µM | - | 13.5µM | ? | -
COc1ccc(-c2cc(C(=O)Nc3ccc(C(N)=O)cc3)c3ccccc3n2)cc1 | - | . | ? | 0.757µM | ? | ?
CN(CCC#N)c1ccc(/C=C(\C#N)c2ccccn2)cc1 | 0.65µM | 1µM | 0.5µM | 1.5µM | ? | 0.5µM
Nc1cc(=O)[nH]c(SCC(=O)Nc2nc3ccc([N+](=O)[O-])cc3s2)n1 | - | - | - | ? | - | -
COc1ccc(/C=C/C(=O)Nc2cccc(F)c2)cc1S(=O)(=O)N1CCOCC1 | - | - | - | - | 20.6µM | -
COc1ccc(-c2ccc(OC)cc2)cc1 | - | . | - | ? | ? | -
COc1ccc(-c2nn(-c3ccccc3)cc2/C=N/Nc2cccc(C(=O)O)c2)cc1 | ? | - | ? | 11µM | ? | ?
CCCCCN(C(=O)CCC(=O)OCc1cccc(C)c1)c1c(N)n(CCCC)c(=O)[nH]c1=O | - | . | - | - | - | -
COc1ccc(CNC(=O)CCn2nc(C)c3c(C)n(-c4ccccc4)nc3c2=O)c(OC)c1 | - | . | - | - | - | -
c1ccc(-n2ncc3c(NCc4ccco4)ncnc32)cc1 | 10.3µM | . | ? | 23.9µM | ? | ?
CCOc1cc(-c2noc(CCC(=O)Nc3cccnc3)n2)ccc1OC | - | - | - | - | 20.6µM | -
Cn1cnc2c(N/N=C/c3cccs3)ncnc21 | ? | . | 3.5µM | 8.5µM | ? | 1.8µM
Cc1ccc(-c2csc(NC(=O)c3c(C)noc3C)n2)cc1C | - | . | - | ? | - | -
O=C(O)c1ccc(CSc2nc3ccc(NC(=O)c4ccccc4C(=O)O)cc3s2)cc1 | - | - | - | 16.9µM | - | -
Fc1ccc(NCc2cn3ccccc3n2)cc1 | - | ? | 3.16µM | 15.1µM | ? | 3.98µM
Cc1cc(C)cc(NC(=O)c2sc3nc[nH]c(=O)c3c2C)c1 | . | . | . | - | . | .
O=C(NCc1ccccn1)c1cc(-c2ccc(Br)cc2)nc2ccccc12 | - | - | - | ? | ? | -
COc1ccccc1N(C)S(=O)(=O)c1ccc(Cl)c(C(=O)NC2=NCCS2)c1 | - | - | - | - | - | ?
Cc1ccn2cc(-c3cc4ccccc4oc3=O)nc2c1 | 0.46µM | . | 0.32µM | 0.43µM | ? | 0.28µM
Nc1nc2ccccc2n1C(=O)c1ccc(F)cc1 | 1.2µM | . | 0.5µM | 1.3µM | ? | 0.28µM
